In PubChem BioAssay (EPA / NIEHS):
Inconclusive results are not listed. Active and inactive are the calls of the source. Rule for the calls, unless noted: active = hit-call score of the fitted dose curve at least 0.9, where 1 is the maximum; inactive = score below 0.9.

What was measured:
[1] = system: SRY-box transcription factor 2 (SOX2) Protein Expression, Deisenroth Lab, SOX2 (gene 6657); assay: CCTE_Deisenroth_DEVTOX-GLR_Pluri_SOX2: CCTE's DevTox GLR-Pluri Assay Evaluation of SRY-box transcription factor 2 (SOX2) Protein Expression, Deisenroth Lab (AID 2284428)
Procedure, shortened: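 Steps: seed RUES2-GLR cells for 24 h; start 48 h differentiation in defined media; dose test chemicals at 0 and 24 h (1 nM–200 uM); fix, stain nuclei, image; compute SOX2+ percentage against 0.2% DMSO wells.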

[2] = system: Brachyury (BRA) Protein Expression, Deisenroth Lab, TBXT (gene 6862); assay: CCTE_Deisenroth_DEVTOX-GLR_Pluri_BRA: CCTE's DevTox GLR-Pluri Assay Evaluation of Brachyury (BRA) Protein Expression, Deisenroth Lab (AID 2284429; active = hit-call score of the fitted dose curve at least 0.9, where 1 is the maximum)
Procedure, shortened: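 Human pluripotent RUES2-GLR cells, seeded 24 h, were differentiated 48 h in defined media with two chemical doses at 24-h intervals (10-point, 1 nM - 200 uM). Readout: percent BRA+ cells by fluorescent reporter imaging, minus 0.2% DMSO control.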

[3] = CCTE_Deisenroth_DEVTOX-GLR_Pluri_CellCount: Viability Assessment in CCTE's DevTox GLR-Pluri Assay Evaluation of Total Cell Counts, Deisenroth Lab (AID 2284430)
Procedure, shortened: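 RUES2-GLR human pluripotent cells, seeded 24 h, then differentiated 48 h with two chemical exposures 24 h apart; 10-point series 1 nM - 200 uM. Fixed, nuclear-stained, imaged (5 fields/well); nuclei count as % change vs 0.2% DMSO.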

Measured: outcome

COC(=O)c1ccccc1C(=O)OC
inactive: all assays above
